According to PubChem BioAssay (NCI):
The panel holds about 83,000 compounds, 20% with a hit somewhere; the sample as a whole holds those more often.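 Cells were grown in 96-well plates and exposed to the test compound at a single concentration for 48 hours; results are reported as percent growth, with values below 10 considered active.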 Values without a mark were called inactive. Activity calls are given as the source filed them.

Tested on: A498 renal
Test: NCI-60 one-dose screen, 48 h (100 = growth as untreated, 0 = no growth, -100 = all killed)
Settings: 10 µM unless noted
Description: Growth inhibition of the A498 human tumor cell line is measured as a screen for anti-cancer activity. Cells are grown in 96 well plates and exposed to the test compound for 48 hours. Compounds are tested at a single concentration, which is 10^-5 M for most compounds. The reported endpoint is percent growth (GI% or GIPRCNT), where numbers from 0 - 100% represent growth inhibition, and numbers from -100% - 0 represent cell death. For example, a value of 40 represents 60% growth inhibition. A value of 0 means no net growth occurred over the course of the experiment. A value of -40 indicates 40% of cells at the beginning of the experiment died by the end of the experiment. A value of -100 means all cells are dead at the end of the experiment.
NCI-60 Human Tumor Cell Lines Screen was performed using the standard one-dose NCI protocol, which is described in more detail at https://dtp.cancer.gov/discovery_development/nci-60/default.htm.
Compounds with GIPRCNT values below 10 were considered active. Activity score was based on GIPRCNT using the following formula: […]
Score is 0 for GIPRCNT values of 100 or above, 50 for GIPRCNT values of 0, and 100 for GIPRCNT values of -100.

Row | SMILES | growth
1 | COc1ccc2cc(-c3cc(OC)c(OC)c(OC)c3)c(=O)oc2c1 | 53%
2 | CC1=CN2C(=O)C3C4=C(CCCC4)SC3N=C2CN1c1c(C)cccc1C (stereo not given) | 92%
3 | COc1ccc2c(c1)O/C(=C/c1ccc(OCC(=O)c3ccccc3)cc1)C2=O | 170%
4 | Cc1ccc2nc(NC(=O)CSc3nc(Nc4ccc([N+](=O)[O-])cc4)c(C#N)c(-c4ccccc4)n3)sc2c1 | 116%
5 | CCOC(=O)C/C(C)=N\NC(=O)c1ccncc1 | 96.8%
6 | Cc1ccc(-c2cc(-c3cccnc3)[nH]c(=O)c2C#N)cc1 | 82.4%
7 | CC(C)(C)OC(=O)Nc1ccc2c(c1)C(NC(=O)Nc1cccc(C#N)c1)CC(C)(C)O2 (stereo not given) | 57.5%
8 | CCCCNC(=O)Oc1ccc2c(=O)c3sc4c(=O)c5ccccc5c(=O)c4c3c(=O)c2c1 | -98.8% (active)
9 | O=C(Nc1cccc(Oc2nnc(Cl)c3ccccc23)c1)Nc1ccc(Cl)c(C(F)(F)F)c1 | -82.7% (active)
10 | Cc1c(C(=O)OC(=NC2CCCCC2)NC2CCCCC2)sc2c1c(=O)nc1c(C#N)n[nH]n12 | 119%
11 | O=C1CC(N2C(=O)/C(=C/C(Cl)=C\c3ccc([N+](=O)[O-])cc3)SC2=S)C(=O)N1c1ccc(O)cc1 (stereo not given) | -26.8% (active)
12 | C=CCNc1nc(NN2C(=O)c3cccc4cccc(c34)C2=O)nc(-n2cnc3ccccc32)n1 | 32.4%
13 | COc1ccc2c(c1)C(=O)/C(=C/c1ccc(OCC(=O)Nc3nccs3)cc1)O2 | 99.7%
14 | Clc1cccc(Cl)c1/C=C/c1cc(/C=C/c2c(Cl)cccc2Cl)[nH]n1 | 19%
15 | COc1ccc(NC(=O)c2nc(-c3cc(OC)c(OC)c(OC)c3)n(-c3cccc4ccccc34)n2)cc1OC | 42.6%
16 | COc1cc(-c2n/c(=C\c3c(O)[nH]c4ccc(Cl)cc34)cc3c2=Nc2ccccc2-3)cc(OC)c1OC | 52.4%
17 | CN(C)c1ccc(-c2cc(-c3ccc(Nc4nc(Nc5ccc(Cl)cc5)nc(Nc5ccc(Cl)cc5)n4)cc3)no2)cc1 | 67.5%
18 | CC(C)(C)c1ccc(/C=C/C(=O)Nc2ccc(O)cc2)cc1 | 103%
19 | C#CCOc1nc(C)cc(C)c1C#N | 87.7%
20 | O=C(Nc1ccccc1)Nc1cccc(Oc2nnc(Cl)c3ccccc23)c1 | 49.2%

Row | SMILES | growth
21 | NC(=S)Nc1cccc(O)c1 | 115%
22 | O=C1c2cccc(NCCN=Cc3cc([N+](=O)[O-])ccc3O)c2C(=O)c2c(NCCN=Cc3cc([N+](=O)[O-])ccc3O)cccc21 | 80.9%
23 | Cc1ccc(C2SCC(=O)N2Cc2ccccc2)cc1 (stereo not given) | 109%
24 | CCCCc1ccc(Nc2ccc(Nc3ccc(CCCC)cc3S(=O)(=O)O)c3c2C(=O)c2ccccc2C3=O)c(S(=O)(=O)O)c1 | 119%
25 | Cc1ccc(N2CCN(C(=S)c3cccs3)CC2)cc1 | 99.1%
26 | CN(C)c1ccc(/C=C/C(=O)c2cccc(Nc3nc(Nc4ccccc4)nc(Nc4ccccc4)n3)c2)cc1 | 76.8%
27 | Cn1cc(-c2csc(-c3ccccc3)n2)c2cccnc21 | -82.4% [100 µM] (active)
28 | N#Cc1c(-c2ccccc2)cc(-c2ccc(Nc3nc(Nc4ccc(F)cc4)nc(Nc4ccc(F)cc4)n3)cc2)nc1N | 91.7%
29 | Cc1ccc(-n2nc3c(c(C#N)c2=O)CC(c2ccccc2Cl)C([N+](=O)[O-])=C3O)cc1 (stereo not given) | 85.9%
30 | O=c1c2c3c(sc2n2c(-c4cc(-c5ccccc5)nn4-c4ccccc4)nnc2n1Cc1ccccc1)CCCC3 | 141%
31 | CCCCCS(=O)(=O)Nc1ccc(C(=O)O)cc1 | 104%
32 | COc1cccc(-c2nn(-c3ccccc3)cc2-c2ccnc(NCCCNC(=O)c3ccccc3)c2)c1 | 59.4%
33 | O=C(CCCCCCN1CC(=O)N2[C@@H](c3ccccc3Cl)c3[nH]c4ccccc4c3C[C@H]2C1=O)NO | 73.5%
34 | COc1cccc(-c2nc3sccn3c2-c2ccnc(NCCNS(=O)(=O)c3cccc(Cl)c3)c2)c1 | 44.1%
35 | CC(C)C(NC(=O)C1(NC(=O)OCc2ccccc2)CCCC1)C(=O)O (stereo not given) | 102%
36 | c1c[nH]c(CNC2CCCCC2)c1 | 91.3%
37 | Cc1ccc(NS(=O)(=O)c2ccc3c(c2)C2OCCC2C(c2ccc(C(=O)C(C)C)cc2)N3)cc1C (stereo not given) | 40.1%
38 | Cc1cc(C)c(-c2c(C)cc(C)cc2CBr)c(CBr)c1 | 73.1%
39 | CCCCCCCCCCN(CCCCCCCCCC)CC(=O)c1ccc2cc(Br)c3ccccc3c2c1 | 53.2%
40 | CCN(CC)CCN1C(=O)c2c(c(C)c3c(oc4cc(O)ccc43)c2C)C1=O | 101%
